The values that follow come from PubChem BioAssay (Tox21).

Values joined by “and” are separate entries in the source; they are usually repeats but may differ in a detail not shown here. Equal values may be shown once. Results filed as inconclusive are left out. Unmarked numbers belong to inactive results. Active and inactive are the calls of the source. Calls come from the whole dose curve; as a rule, active = well fitted activation curve with a large enough effect in the repeat runs; inconclusive = weak or mixed curves; inactive = flat fitted curve, though single readings scatter.
% is set by controls: 0 for no effect and ±100 for the full control effect; potency is the fitted concentration of half-maximal effect.

A short description of the test: A CellTox Green Cytotoxicity Assay to monitor cytotoxicity in HepG2 cells - 24 hour (AID 1224878). Note: nearly all actives have a fitted effect of over 45% in size. The following applies: CellTox Green fluorescence; series mostly up to 76.8 µM; cytotoxicity: at the top concentration. The source says: National Center for Advancing Translational Sciences [NCATS]
NIH Chemical Genomics Center [NCGC]
U.S. Environmental Protection Agency [EPA]
National Institutes of Environmental Health Sciences [NIEHS]
National Toxicology Program [NTP]
Cell-based models are critical for drug discovery. Determining the natural cytotoxic effects resulting from test compounds is an essential research activity. A CellTox Green Cytotoxicity Assay to monitor cytotoxicity in real time of continues cell culture during 40 hours of the compound treatment was used to screen Tox21 10K library compounds in HepG2 cells. CellTox Green Cytotoxicity Assay is a nonlytic, homogeneous, biofluorescent method to measure cytotoxicity in cell culture after experimental manipulation. The assay system uses a proprietary asymmetric cyanine dye that is excluded from viable cells but preferentially stains the dead cell's DNA. […] Viable cells produce no appreciable increases in fluorescence. Therefore, the fluorescence signal produced by the binding interaction with dead cell DNA is proportional to cytotoxicity.
The mixture of HepG2 cell suspension and reagents were dispensed at 600cells/6 ul/well in 1536-well tissue culture treated black solid bottom plates using a Multidrop dispenser. After the assay plates were incubated at a 37 C/5% CO2 incubator for 5 hours, 23 nL of compounds dissolved in DMSO, positive and negative controls was transferred to the assay plate by a pintool work station. The plates were incubated at 37 C for 40 hours. The fluorescence intensity were measured at 0h, 8h, 16h, 24h, 32h and 40h time points using ViewLux plate reader during compound treatment.
For the compound `SCCCCCCCCS`, the Potency is 19.5 µM (active).

For the compound `CC(C)c1cccc(C(C)C)c1N1C(=O)c2ccc(O)cc2C1=O`, the Potency was 24.5 µM (active).

On to `CN1[C@@H]2CC[C@H]1CC(OC(=O)C(CO)c1ccccc1)C2` (stereo not given in full), for which the Potency result was “inactive”.

Regarding `C=CC(=C)CC/C=C(\C)CCC=C(C)C`, the cytotoxicity was -0.282% [at 15.8 µM].

Consider `CCc1c(C(=O)O)c(=O)cnn1-c1ccc(Cl)cc1`, for which the “cytotoxicity” value is 3.73%.

Turning to `CCc1cccc(CC)c1NC(=O)C(=O)O`, the “cytotoxicity” value is 11.6%.

`CC(C)(c1cc(Br)c(O)c(Br)c1)c1cc(Br)c(O)c(Br)c1`: the “cytotoxicity” value is 18%.

Take `C[C@@]12C(=O)OC(=O)[C@]1(C)C1CCC2O1`: the Potency was 19 µM (active).

For `O=C(Nc1ccc(Cl)c(Cl)c1)c1cc(Cl)cc(Cl)c1O`, the Potency is 9.77 µM (active).

Consider `O=C(c1ccccc1)c1cc(Cl)ccc1O`, for which the “cytotoxicity” value was 15.6%.

As to `Oc1ccc(-c2ccc(O)cc2)cc1`, the “cytotoxicity” value was 7.64%.

As to `CCC(=O)CC(C)CC` (stereo not given), the cytotoxicity was 8.2% [at 0.29 µM].

Turning to `O=C1NCN(c2ccccc2)C12CCN(CCCC(c1ccc(F)cc1)c1ccc(F)cc1)CC2`, the Potency was 7.56 µM (active).

For the compound `C(=C/c1ccccc1)/c1ccccc1`, the “cytotoxicity” value is 5.27%.

In the case of `CCCCCCC(C)Nc1ccc(Nc2ccccc2)cc1` (stereo not given), the “cytotoxicity” value was 16%.

With `CNCC[C@H](Oc1cccc2ccccc12)c1cccs1`, the Potency was 21.3 µM (active).

As for `COc1nccnc1CC(C)C`, the “cytotoxicity” value was 1.2%.

As to `CCCCCCCOC(=O)c1ccc(O)cc1`, the Potency was 24.5 µM (active).

`C/C=C/C=N/NC(=O)c1ccncc1`: the “cytotoxicity” value is -9.57% [at 35.3 µM].

`CC(=O)Oc1ccc(C2(c3ccc(OC(C)=O)cc3)C(=O)Nc3ccccc32)cc1`: the “cytotoxicity” value is 1.26% [at 35.3 µM].

For `O=C[C@H](O)[C@H](O)[C@H](O)CO`, the “cytotoxicity” value is 1.59%.

For `O=C=NCc1cccc(CN=C=O)c1`, the cytotoxicity was 0.14% [at 15.8 µM].

On to `CC(C)(C)c1n[nH]c(=O)n(N)c1=O`, for which the “cytotoxicity” value is -10.5%.

As to `CCN(CC)CCOc1ccc(C(O)(Cc2ccc(Cl)cc2)c2ccc(C)cc2)cc1` (stereo not given), the Potency is 21.3 µM (active).

Consider `CCCCCCCCCCCCCCCCCO`, for which the cytotoxicity is 1.75% [at 15.8 µM].

For `CCOC(=O)CN`, the “cytotoxicity” value was -0.317%.

As for `CCCCCCCCCCCCOC(=O)c1cc(O)c(O)c(O)c1`, the Potency is 48.8 µM (active) and 49 µM (active).

For `CC1(C)C(=O)N(CO)C(=O)N1CO`, the “cytotoxicity” value is -0.924%.

Take `Nc1ccc2cc3ccc(N)cc3nc2c1`: the Potency is 49 µM (active) and 23.9 µM (active).

Regarding `Nc1cc(Cl)c([N+](=O)[O-])cc1O`, the “cytotoxicity” value is 0.262%.

As to `CS(C)(=O)=O`, the “cytotoxicity” value is -21.6%.

For `CN(C)c1ccc(N=Nc2ccccc2C(=O)O)cc1`, the “cytotoxicity” value is -0.535%.

Consider `Cn1cnc2ncnc(N)c21`, for which the “cytotoxicity” value was -13.5% [at 35.3 µM].

On to `O=C1c2c(O)ccc(O)c2C(=O)c2c(NCCNCCO)ccc(NCCNCCO)c21`, for which the “cytotoxicity” value was -63.6% [at 35.3 µM].

As for `COc1ccccc1OCCNCC(O)COc1cccc2[nH]c3ccccc3c12` (stereo not given), the Potency was 26.8 µM (active).

Take `C/C=C/CO`: the “cytotoxicity” value was 0.733%.

`CCN=C1C=CC(=C(c2ccc(N(CC)CC)cc2)c2ccc(N(CC)CC)cc2)c2ccccc21`: the Potency is 17.3 µM (active).

In the case of `Cc1cccc(C)c1NC(=O)CN1CCN(CCCC(c2ccc(F)cc2)c2ccc(F)cc2)CC1`, the Potency is 23.9 µM (active).

Regarding `CN(C)c1ccc(N=NS(=O)(=O)O)cc1`, the “cytotoxicity” value is -6.66%.

For `C=CC(=C)CCC=C(C)C`, the “cytotoxicity” value is -5.92%.
